Test results as given in PubChem BioAssay (EPA / NIEHS).
Results filed as inconclusive are left out. Active and inactive are the calls of the source. How the source made its calls: active means hit-call score of the fitted dose curve at least 0.9, where 1 is the maximum; inconclusive means response in the unintended direction; inactive means score below 0.9.

Read-out: sulfotransferase (SULT2A), SULT2A1 (gene 6822)
Assay: CLD_SULT2A_48hr: CellzDirect (CLD) Gene Expression Assay for sulfotransferase (SULT2A) at 48 hours (AID 2283710);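 further: hits raise SULT2A1 transcript above the 0.2% DMSO vehicle baseline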
Experimental: CLD_48hr is a cell-based, multiplexed-readout assay that uses hepatocyte, a human liver primary cell, with measurements taken at 48 hours after chemical dosing in a 96-well plate.CLD_SULT2A_48hr is one of 16 assay component(s) measured or calculated from the CLD_48hr assay. It is designed to make measurements of mRNA induction, a form of inducible reporter, as detected with chemiluminescence signals by Quantitative Nuclease Protection Assay (qNPA) technology.Data from the assay component CLD_SULT2A_48hr was analyzed at the endpoint, CLD_SULT2A_48hr, in the positive analysis fitting direction relative to DMSO as the negative control and baseline of activity. Using a type of inducible reporter, gain-of-signal activity can be used to understand changes in the reporter gene as they relate to the gene SULT2A1. Furthermore, this assay endpoint can be referred to as a primary readout. To generalize the intended target to other relatable targets, this assay endpoint is annotated to the transferase intended target family, where subfamily is sulfotransferase.
Human hepatocyte cultures were treated daily for two consecutive days with fresh dosing solutions containing appropriate concentrations of the 320 ToxCast chemicals (chemical identities were blinded to CellzDirect and other ToxCast collaborators), vehicle control (0.2% DMSO), and positive control inducers as summarized in Table 1. Due to the large number of treatment groups and chemicals examined, the ToxCast chemicals were divided into two groups (spanning two independent cultures of hepatocytes from separate donor preparations (Hu778: ToxCast plates 1 and 2; Hu776: ToxCast plates 3 and 4). Each preparation of human hepatocyte cultures was treated with respective vehicle control, medium only control, set of six positive controls/reference chemicals for the five hepatic receptor pathways, and a subset of eight of the ToxCast chemicals (indoxacarb, pyrithiobac-sodium, norflurazon, cyhalofop-butyl, methomyl, thiram, acetochlor, and propiconazole). These replicate data, coupled with internal replicates designed within the blinded ToxCast chemical library, provided additional data to evaluate interindividual differences between hepatocyte preparations and their potential impact on chemical profiles.Cell morphology and integrity were evaluated using phase-contrast microscopy as an indicator of hepatocyte cell health (Tyson & Green, 1987). Cultures for each treatment group (i.e., media, vehicle [0.2% DMSO], positive control inducers [multiple concentrations], and the ToxCast chemicals [multiple concentrations]) were observed and cell morphology was assessed relative to vehicle control cultures at each harvest time point (0, 6, 24, or 48 h). […] Images were evaluated at the conclusion of the study to assess changes in cell integrity and account for the effects of chemical exposure on uncharacteristic changes in concentration-dependent gene expression profiles. The results from these determinations of apparent cytotoxicity were annotated (yes/no) alongside the corresponding qNPA data for reference.At the conclusion of each treatment period, hepatocyte cultures (96-well) were washed with 1 volume of HBSS, lysed by addition of 25 ul ArrayPlate lysis buffer (HTG, Tucson, AZ), and 70 ul/well of Denaturation Oil, denatured by incubation at 95C for 10 min, and frozen at approximately -70C until analysis by nuclease protection assay (qNPA) (Roberts et al., 2007). For qNPA analysis, cell lysates were thawed at 50C for approximately 30 min, qNPA probes were added, and samples were incubated at 95C for 10 min to begin the detection process by denaturing the target RNA, dissociating the duplexes and secondary structure hybridization. At the conclusion of the hybridization period, S1 nuclease reagent was added to each sample to digest all nonprotected nucleotides at 50C for 60-90 min. […]

| SMILES | AC50 | outcome |
| --- | --- | --- |
| N#CC(CCc1ccc(Cl)cc1)(Cn1cncn1)c1ccccc1 (stereo not given) | 20 µM (active) | – |
| OC(c1ccc(Cl)cc1)(c1cncnc1)c1ccccc1Cl (stereo not given) | – | inactive |
| COc1nc(C)nc(NC(=O)NS(=O)(=O)c2ccccc2CCC(F)(F)F)n1 | – | inactive |
| COP(N)(=O)SC (stereo not given) | – | inactive |
| CC1COC(Cn2cncn2)(c2ccc(Oc3ccc(Cl)cc3)cc2Cl)O1 (stereo not given) | – | inactive |
| C=CC1(C)OC(=O)N(c2cc(Cl)cc(Cl)c2)C1=O (stereo not given) | – | inactive |
| CCCN(CCC)c1c([N+](=O)[O-])cc(S(N)(=O)=O)cc1[N+](=O)[O-] | 6.29 µM (active) | – |
| C=CCC1=C(C)[C@@H](OC(=O)[C@@H]2[C@@H](C=C(C)C)C2(C)C)CC1=O | – | inactive |
| Fc1ccc(Oc2ccnc3cc(Cl)cc(Cl)c23)cc1 | – | inactive |
| COc1ccc(C(c2ccc(OC)cc2)C(Cl)(Cl)Cl)cc1 | – | inactive |
| COC(=O)c1ccccc1C(=O)OC | – | inactive |
| O=C(O)c1nc(Cl)ccc1Cl | – | inactive |
| CC(Oc1ccc(Cl)cc1Cl)C(=O)O (stereo not given) | – | inactive |
| CCOC(=O)CC(SP(=S)(OC)OC)C(=O)OCC (stereo not given) | – | inactive |
| CON(C)C(=O)Nc1ccc(Cl)c(Cl)c1 | – | inactive |
| CC(C)C1(C)N=C(c2nc3ccccc3cc2C(=O)O)NC1=O (stereo not given) | – | inactive |
| CCc1nn(C)c(C(=O)NCc2ccc(C(C)(C)C)cc2)c1Cl | 20 µM (active) | – |
| CCOP(=S)(OCC)SCn1c(=O)oc2cc(Cl)ccc21 | – | inactive |
| CCCC1COC(Cn2cncn2)(c2ccc(Cl)cc2Cl)O1 (stereo not given) | – | inactive |
| CCNc1nc(Cl)nc(NCC)n1 | – | inactive |

| SMILES | AC50 | outcome |
| --- | --- | --- |
| COC(=O)N(OC)c1ccccc1COc1ccn(-c2ccc(Cl)cc2)n1 | 9.28 µM (active) | – |
| Oc1ccccc1-c1ccccc1 | – | inactive |
| N#Cc1nn(-c2c(Cl)cc(C(F)(F)F)cc2Cl)c(N)c1S(=O)C(F)(F)F (stereo not given) | – | inactive |
| Cc1c(F)c(F)c(COC(=O)C2C(/C=C(\Cl)C(F)(F)F)C2(C)C)c(F)c1F (stereo not given) | – | inactive |
| C=CCC1=C(C)C(OC(=O)C2C(C=C(C)C)C2(C)C)CC1=O (stereo not given) | – | inactive |
| CCON=C(CC)C1=C(O)CC(c2c(C)cc(C)cc2C)CC1=O (stereo not given) | – | inactive |
| CCCCC(CC)COC(=O)c1ccccc1C(=O)OCC(CC)CCCC (stereo not given) | – | inactive |
| C#CCOS(=O)OC1CCCCC1Oc1ccc(C(C)(C)C)cc1 (stereo not given) | – | inactive |
| N#Cc1cc(Br)c(O)c(Br)c1 | – | inactive |
| CCNc1nc(Cl)nc(NC(C)C)n1 | – | inactive |
| COc1nc(NC(C)C)nc(NC(C)C)n1 | – | inactive |
| CCOC(=O)C(Cl)Cc1cc(-n2nc(C)n(C(F)F)c2=O)c(F)cc1Cl (stereo not given) | – | inactive |
| COc1cnc(OC)n2nc(NS(=O)(=O)c3c(OCC(F)F)cccc3C(F)(F)F)nc12 | – | inactive |
| COC(=O)C=C(C)OP(=O)(OC)OC | – | inactive |
| CCOc1cc(Oc2ccc(C(F)(F)F)cc2Cl)ccc1[N+](=O)[O-] | – | inactive |
| COC(=O)C(C)Oc1ccc(Oc2ccc(Cl)cc2Cl)cc1 (stereo not given) | – | inactive |
| O=C(Nc1ccccc1)Nc1ccnc(Cl)c1 | – | inactive |
| CC(C)(C)c1ccc(CSc2cnn(C(C)(C)C)c(=O)c2Cl)cc1 | – | inactive |
| CS/C(C)=N/OC(=O)N(C)SN(C)C(=O)O/N=C(\C)SC | – | inactive |
| CCCCOC(=O)c1ccccc1C(=O)OCCCC | – | inactive |
